Records with an inconclusive call do not appear. The call rests on the fitted dose curve; in most records, active means well fitted curve in the direction sought with a large enough effect; inconclusive means small, poorly fitted or top-dose-only effect, or effect the other way, or another doubt; inactive means no such curve, though single readings can be large or run the other way.
The compounds below were run against Alpha-galactosidase A (Homo sapiens) (UniProt P06280) (assay: Confirmation of Inhibitors of Human alpha-Galactosidase Using Spleen Homogenate). Details: alpha-galactosidase enzyme activity; series mostly up to 56.2 µM; activity change: at the top concentration.
Sequence of Alpha-galactosidase A (Homo sapiens) (P06280 32-429 limits assumed): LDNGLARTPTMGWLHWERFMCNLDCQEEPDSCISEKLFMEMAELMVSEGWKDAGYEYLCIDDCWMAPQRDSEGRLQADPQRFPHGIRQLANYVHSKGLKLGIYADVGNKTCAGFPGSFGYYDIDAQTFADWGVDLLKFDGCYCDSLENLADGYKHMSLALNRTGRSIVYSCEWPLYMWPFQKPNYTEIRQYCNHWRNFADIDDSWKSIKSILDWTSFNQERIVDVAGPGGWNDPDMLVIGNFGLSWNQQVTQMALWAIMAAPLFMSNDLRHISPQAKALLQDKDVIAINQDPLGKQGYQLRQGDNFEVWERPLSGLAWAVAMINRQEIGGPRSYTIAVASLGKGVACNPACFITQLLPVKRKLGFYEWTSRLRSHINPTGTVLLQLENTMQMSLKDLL
Source text: NIH Chemical Genomics Center [NCGC]
NIH Molecular Libraries Probe Production Centers Network [MLPCN]
Assay Submitter (PI): Wei Zheng
Alpha-galactosidase is a homodimeric glycoprotein that hydrolyzes the terminal alpha-galactosyl moieties from glycolipids and glycoproteins. Deficiency of this enzyme results in Fabry Disease with progressive accumulation of globotriaosylceramide and other glycosphingolipids in vascular endothelial cells that causes renal failure, myocardial infarction and stroke, and premature death in patients. It has been reported that the improper folding and trafficking of alpha-galactosidase resulting from genetic mutations may account for a significant number of Fabry patients. […] We optimized this alpha-galactosidase assay in 1536-well plate format for identification of novel small molecule inhibitors or activators with structures other than the sugar analogs in order to develop new pharmacological chaperones. In particular, this assay is directed towards discovering compounds active in more natural setting, tissue homogenate, that may have been missed by screens of the purified enzyme under more stringent conditions. This assay attempted to confirm hits from the primary screening.
NCGC Assay Protocol Summary:
This is a fluorogenic enzyme assay with 4-methylumbelliferyl-alpha-D-galactopyranoside as the substrate and human spleen homogenate containing alpha-galactosidase as the enzyme preparation. Upon hydrolysis of this fluorogenic substrate, the resulting product, 4-methylumbelliferone (which excites at 365 nm and emits at 440 nm) can be detected by a fluorescence plate reader. Data were normalized to the controls for basal activity (without enzyme) and 100% activity (with enzyme). The AC50 values were determined from concentration-response data modeled with the standard Hill equation.
Assay buffer: 50 mM citric acid (titrated with potassium phosphate to pH 5.0), 0.01% Tween-20 (pH 5.0 is an optimal condition for this enzyme assay)
1536-well assay protocol for the alpha-galactosidase from human spleen homogenate:
(1) Add 2 ul/well spleen homogenate (1 ug)
(2) Add 23 nL compounds in DMSO solution. The final titration was 0.5 nM to 58 uM.
(3) Add 2 ul of substrate (1 mM final)
(4) Incubate at 37C for 40 min
(5) Add 2 ul stop solution (1M NaOH and 1M Glycine mixture, pH 10)
(6) Detect the assay plate in a ViewLux plate reader (PerkinElmer) with Ex=365 nm and Em=440nm.
Keywords: Alpha-galactosidase, Fabry Disease, pharmacological chaperone, chaperone therapy, high throughput screening, alpha- galactosidase inhibitor, MLSMR, MLSCN, NIH Roadmap, qHTS and NCGC
Further: 0% is about no effect.

Activity change, inactive:
CC(=O)Nc1ccc(S(=O)(=O)/N=C2/NC(=O)/C(=C\c3ccco3)S2)cc1 -1.55% [at 23.6 µM]
O=C(Nc1ccccc1)C1CCN(S(=O)(=O)c2ccccc2)CC1 11.6%
CCCN1CNc2c(c(=O)[nH]c(=S)n2CCc2ccc(OC)c(OC)c2)C1 1.78% [at 23.6 µM]
COc1ccccc1NCC(=O)n1nc(C)cc1C -2.77%
CC(C)(C)c1ccc(OCC(=O)NC(Cc2c[nH]c3ccccc23)C(=O)O)cc1 (stereo not given) -12.9%
CC(=O)Nc1cccc2c1C(=O)NC2=O -6.6% [at 23.6 µM]
Cc1c(Nc2c3ccccc3nc3ccccc23)c(=O)n(-c2ccccc2)n1C -1.1% [at 23.6 µM]
O=C1c2cc(S(=O)(=O)N3CCOCC3)ccc2-c2ccc(S(=O)(=O)N3CCOCC3)cc21 11.1%
COCCSc1nc(N)c2c3c(sc2n1)CN(C)CC3 3.09%
COc1ccc(C2=NNC(c3cc(Cl)cc4c3OCOC4)C2)c(O)c1 (stereo not given) 0.302%
CC(=O)N1CCN(c2ccc(NCc3ccc(C)cc3)cc2)CC1 -3.79%
O=C(Nc1nnc(-c2cccc(F)c2)s1)Nc1ccccc1F 13.6%
CCC1C(=O)NCCN1Cc1nc(-c2ccc(C)s2)oc1C (stereo not given) 6.37%
N#CCCN1CCN(S(=O)(=O)c2ccc(S(=O)(=O)N3CCOCC3)cc2)CC1 6.75%
CC1=C(C(=O)Nc2ccccc2C)C(c2ccccn2)n2nc(SCc3ccccc3F)nc2N1 (stereo not given) -7.43%
O=[N+]([O-])c1ccccc1Nc1ccc(O)cc1 -2.47%
CCC1OC23CCCCC2C(C#N)(C(=N)O3)C1(C#N)C#N (stereo not given) 5.38% [at 23.6 µM]
Cc1ccc(S(=O)(=O)N2CCN(C(=O)C3COc4ccccc4O3)CC2)cc1C (stereo not given) 3.88%
O=C(CNc1ccc(Cl)cc1)c1ccc(Br)cc1 1.37%
CC(=O)N1CCN(c2ccc(NCc3ccccc3)cc2)CC1 -8.48%
Cc1ccc(N2CC(C(=O)NCc3ccc(C)n3C)CC2=O)cc1 (stereo not given) -0.0186%
C=CCSc1nc(-c2ccc3c(c2)OCO3)cc(C(F)(F)F)c1C#N 69.7%
COc1ccccc1CNc1ccc(N2CCOCC2)c(C(=O)O)c1 -4.04%
C=C(C)CC(NCc1ccco1)c1ccc(OC)cc1 (stereo not given) 3%
O=C(NN=C1c2ccccc2-c2ccccc21)c1cccc(S(=O)(=O)N2CCOCC2)c1 -1.65%
O=S(=O)(c1ccccc1)N1CCNCC1 12.7%
Cc1ccc2c(=O)c3ccccc3n(CCCN)c2c1C -8.95%
CCN(CC)c1ccc(/C=N/NC(=O)C(O)c2ccccc2)cc1 (stereo not given) -3.15% [at 23.6 µM]
O=C(O)c1cc(NCc2ccccc2)ccc1N1CCOCC1 -1.74%
O=c1oc2ccc(Cl)cc2cc1-c1nc2c(s1)CCc1ccccc1-2 5.46%
Nc1nc(C2CC2)c(Sc2sc(N)nc2C2CC2)s1 -1.12%
Cc1noc(C)c1S(=O)(=O)N(CC(=O)N1CCc2ccccc21)c1ccc(C(C)C)cc1 2.56%
O=S(=O)(c1ccccc1)N1CCN(S(=O)(=O)c2ccccc2)CC1 1.73%
COc1ccc(-n2cc(CNCCc3ncc(C)[nH]3)c(-c3ccccc3Cl)n2)cc1 -2.96%
CCc1sc(-c2cc3ccc(O)cc3oc2=O)nc1-c1ccccc1 3.17%
O=C1CC(c2ccccc2)Cc2nc(NCc3ccco3)ncc21 (stereo not given) -2.65%
Cc1ccc(S(=O)(=O)NN2C(=O)/C(=C\c3ccc(Cl)cc3)SC2=S)cc1 -6.49%
Cc1cccc2cc3c(NC(=O)c4ccccn4)nn(C)c3nc12 4.42% [at 23.6 µM]
CCc1sc(-c2cc3ccc(O)cc3oc2=O)nc1-c1ccc(C)cc1 23.7%
O=c1oc2ccc(Br)cc2cc1-c1nc2c(s1)CCc1ccccc1-2 -6.87%

— PubChem BioAssay AID2108 (National Center for Advancing Translational Sciences (NCATS), 2009)
